Vaccinia Venus = vaccinia inhibition (Venus reporter); Vaccinia virus Venus reporter expression, fluorescence; Potency, µM (titrated, usually from 36.5 µM), for inactives: top-dose activity change, negative = inhibition, most hits filed as inhibitors; 330,000 compounds, 0.46% hits; AID 720580; calls by dose curve; tested in A549 cells; note: potency is the fitted concentration of half-maximal effect; nearly all actives have a fitted effect of over 30% in size
HCMV antiviral = blocks human cytomegalovirus replication. HFF cells, HCMV-luciferase reporter, 72 h; hits give low values. activity change, negative = inhibition, % at 57.5 µM. 410,000 compounds, 4.5% hits; in the data active = activity change below about -60%; inconclusive = no clear call, values can overlap the other calls; inactive = above about -39%
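Human foreskin fibroblasts infected with luciferase-reporter HCMV at MOI 1 PFU/cell, compounds at two doses. Luciferase measured 72 h post infection; normalized to buffer-only basal and Salinomycin (10uM) controls.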
VACV mCherry inh = vaccinia inhibition (mCherry reporter) | Vaccinia virus mCherry reporter infection, fluorescence | Potency, µM (series often up to 36.5 µM), inactives show at the highest dose activity change, negative = inhibition, hits mostly inhibitors | 310,000 compounds, 0.63% hits | AID 720579; calls by dose curve; tested in A549 cells; note: potency is the fitted concentration of half-maximal effect; nearly all actives have a fitted effect of over 35% in size
LASV entry inh = blocks Lassa virus binding to or entry into cells. Lassa virus pseudotype entry inhibition, cell reporter. Potency, µM (top dose mostly 37.9 µM), without a hit: top-dose activity change, negative = inhibition, actives largely listed as inhibitors. 300,000 compounds, 1.2% hits. AID 540256; calls by dose curve; tested in HEK293 cells; note: potency is the fitted concentration of half-maximal effect; nearly all actives have a fitted effect of over 50% in size
MARV entry inh = inhibitors of Marburg virus binding or cell entry. Marburg virus pseudotyped entry inhibition, cell reporter. Potency, µM (series often up to 37.8 µM), for the others: top-dose activity change, negative = inhibition, actives largely listed as inhibitors. 300,000 compounds, 1.8% hits; calls by dose curve; tested in HEK293 cells; note: potency is the fitted concentration of half-maximal effect
HCV inh = blocks hepatitis C virus. Potency, µM (highest dose often 41.8 µM), for the others: at the top dose activity change, negative = inhibition, hits mostly inhibitors. Huh7.5.1 HCVcc-Cre infection, luciferase reporter, 44 h. 340,000 compounds, 3.4% hits; active = well fitted inhibition curve with a large enough effect; inconclusive = small, poorly fitted or top-dose-only effect, or another doubt; inactive = no such curve, though single readings can be large or run the other way; note: potency is the fitted concentration of half-maximal effect
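Antiviral activity was scored by luciferase reporter output from cells infected with HCVcc-Cre (~0.5 moi) in presence of compound, 44 h infection period, cells seeded 1,000/well 4 h prior.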
* marks the source's active call; other numbers are inactive results; i = inactive; ? = inconclusive; . = not tested or not shown; [ ] = another dose, or the depositor's remark. Compounds with a hit are over-represented: about 7.8% of the library has one in this group of screens. % is set by controls: 0 for no effect and ±100 for the full control effect.

SMILES	Vaccinia Venus	HCMV antiviral	VACV mCherry inh	LASV entry inh	MARV entry inh	HCV inh
CCOC(=O)c1cc2c3ccccc3n(CC)c2nc1N	0%	3	i	9%	-2%	?
COc1ccccc1CCNc1ncnc2sc(C(=O)N3CCCC3)c(C)c12	-8%	.	-12%	.	.	.
Cc1ccccc1Nc1cc(C)c2c(O)cccc2n1	-4%	-89*	?	-13%	?	-5%[8.37 µM]
CC(C)Cn1cc(NC(=O)N2CCN(c3ccccc3F)CC2)c2ccccc2c1=O	-3%	-15	6%	-6%[46.1 µM]	.	.
COc1ccc(-c2nc3cc(F)ccc3nc2C(=O)Nc2c(C)cccc2C)cc1	.	16	.	.	.	.
Cc1cc(C)c(C(=O)Nc2ccc3c(c2)OCCO3)c(C)c1	-14%	67	-6%	.	.	.
O=C(Nc1cccc(-c2cnc3ccccc3n2)c1)C1CC(=O)N(c2ccccc2)C1 (stereo not given)	-15%	14	-6%	?	?	13µM*
O=C(Nc1ccc2ccccc2c1)C(C1CC1)n1c(=O)c(-c2cc3ccccc3[nH]2)nc2ccccc21 (stereo not given)	-28%	3	?	.	.	.
CCCCOc1ccc(-c2cc(C(=O)NNC(=S)NCC)c3ccccc3n2)cc1	.	-93*	.	?	1.5µM*	11µM*
O=C(NCc1ccccc1Cl)c1ccc(CS(=O)(=O)c2ccc(Br)cc2)o1	-6%	?	-14%	-24%[46.1 µM]	-5%[46.1 µM]	.
CC(=O)OC1(c2ccccc2)CCN(C)C2CCCCC21 (stereo not given)	-13%	-21	-13%	-14%	-8%	?
O=C(Nc1nc2ccc(F)cc2s1)c1ccccn1	?	-98*	?	?	?	?
COc1ccc(-c2oc3ccc(-c4cc(OC)c(OC)c(OC)c4)cc3c2C(=O)c2ccc(OC)nc2)cc1	-12%	-99*	-10%	.	.	48%
CCOC(=O)c1ccccc1NC(=O)CSc1cn(CC(=O)N2CCCCC2)c2ccccc12	-4%	1	-9%	4%[46.1 µM]	.	.
CC1(C(=O)NCc2ccccc2)CSCC(=O)N1C1CCN(Cc2ccccc2)CC1 (stereo not given)	-6%	-27	-19%	.	.	.
Cc1ccc(NC(=O)c2ccc3c(c2)CCN3S(C)(=O)=O)cc1	-24%	15	i	.	.	.
COc1cc(/C=c2\[nH]c(=O)/c(=C/c3cc(OC)c(OC)c(OC)c3)[nH]c2=O)cc(OC)c1OC	6%	.	-14%	.	.	.
CCCCn1cc(S(=O)(=O)c2cc(C)ccc2C)c(=O)c2cc(F)c(N3CCC(C)CC3)cc21	-7%	22	-12%	?	.	.
Cc1nn(Cc2ccc(C(=O)NC(C)(C)C)o2)c(C)c1Br	?	-80*	.	-9%	?	?
COc1ccc2c(c1)CCc1c(C(=O)Nc3cc(C)n(Cc4ccc(Cl)cc4)n3)noc1-2	.	-64*	.	.	-3%	-1%
CN1/C(=C\C=[N+](C)c2ccccc2)C(C)(C)c2ccccc21	?	-95*	-11%	4.6µM*	?	11µM*
CC(Oc1ccc(Br)cc1)C(=O)NC1CCN(Cc2ccccc2)CC1 (stereo not given)	-16%	-28	-4%	-31%	13µM*	?
CCOC(=O)c1ccccc1NC(=O)c1cnn(-c2ccc(OC)cc2)c1C1CCN(C(=O)OC(C)(C)C)CC1	-7%	0	2%	?	.	.
O=C(CN1C(=O)NC2(CCCC2)C1=O)OCc1ccc(Br)cc1	-2%	-18	-4%	17%	5%[46.1 µM]	?
CN1CCN(S(=O)(=O)c2ccc(NC(=O)C(C)(C)C)cc2)CC1	.	-108*	.	12%	26%	7%
SMILES	Vaccinia Venus	HCMV antiviral	VACV mCherry inh	LASV entry inh	MARV entry inh	HCV inh
Cc1nccc(-c2ccc(-n3cnc4ccccc43)cc2)n1	-12%	?	i	3%	17%	?
Cc1c(/C=N/NC(=O)c2ccccc2O)c2ccccn2c1C(=O)c1ccc(F)cc1	?	-19	?	?	11µM*	?
COc1ccccc1NC(=O)CSc1nc2ccccc2c(=O)n1C	.	?	.	.	.	-5%
Cc1ccc2c(c1)c(C)cc[n+]2Cc1ccccc1	-28%	-96*	?	?	10µM*	?
Cc1ccccc1OCCn1c(C)nc2ccccc21	-26%	-15	-13%	-17%[46.1 µM]	?	5.6µM*
O=C(COc1ccccc1)Nc1ccc(OC(F)(F)C(F)F)c(NC(=O)COc2ccccc2)c1	.	58	.	?	?	?
